Compounds with a hit are over-represented: about 12% of the library has one in this group of screens.
L3MBTL1 block: blocks human L3MBTL1; Q9Y468; AlphaScreen L3MBTL1–H3K9me1 peptide binding; Potency, µM (titrated, usually from 57.1 µM), most hits filed as inhibitors; actives 0.66% (n = 230,000); further: nearly all actives have a fitted effect of over 60% in size
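AlphaScreen assay: L3MBTL1 (50 nM final) was preincubated 30 min at room temperature with biotinylated H3(1-15)K9me1 peptide (75 nM final), then 30 min with library compounds; streptavidin donor and nickel chelate acceptor beads (10 ug/mL final) added, 30 min dark.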
JMJD2A Tudor: JMJD2A Tudor domain (human) inhibition. O75164. Potency, µM (series often up to 114 µM), actives largely listed as inhibitors. AID 504339. AlphaScreen JMJD2A-Tudor / H3K4me3 peptide binding. actives 4.4% (n = 390,000); further: nearly all actives have a fitted effect of over 50% in size
Sfp PPTase inh: Sfp phosphopantetheinyl transferase inhibition | Q9F4F7 | Biochemical Sfp PPTase activity, qHTS | Potency, µM, actives largely listed as inhibitors | actives 3.5% (n = 310,000);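 further: the enzyme is Sfp with the accession as filed and its product quenches rhodamine fluorescence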
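Sfp 15 nM + cpd, 15 min RT; start w/ rhodamine-CoA 5 uM, BHQ-2-YbbR 12.5 uM (final); 50 mM Hepes pH 7.6, 10 mM MgCl2, 0.01% NP-40, 0.01% BSA; read 525/598 nm at 0 and 30 min.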
G9a inh: G9a (human) methyltransferase inhibition; AID 504332; Q96KQ7; Potency, µM (titrated, usually from 102 µM), actives largely listed as inhibitors; actives 8.8% (n = 350,000); G9a H3K9 monomethylation, AlphaScreen, 2 h; further: nearly all actives have a fitted effect of over 75% in size
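Compounds were preincubated with 20 nM G9a for 15 min, after which biotinylated H3K9 peptide (500 nM) and SAM (20 uM) started a 2 h room-temperature reaction. Monomethylated product was quantified by antibody-based AlphaScreen chemiluminescence.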
BAZ2B inh: BAZ2B (human) inhibition; AID 504333; AlphaScreen BAZ2B-H3K14Ac peptide displacement; Q9UIF8; Potency, µM (highest dose often 114 µM), most hits filed as inhibitors; actives 4.4% (n = 360,000); further: nearly all actives have a fitted effect of over 60% in size
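BAZ2B 50 nM plus b-H3(5-23)K14Ac 50 nM, PBS pH 7.4/0.01% Tween-20, 30 min RT; compound added (max 110 uM), 30 min RT; streptavidin donor/Ni-chelate acceptor beads 10 ug/mL final, 20 min dark; AlphaScreen read.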
HP1b chromo inh: inhibitors of HP1-beta chromodomain binding to methylated histone tails; AlphaScreen HP1-beta / biotin-H3K9me3 peptide binding; AID 540317; actives 0.56% (n = 390,000); P83916; Potency, µM (top dose mostly 114 µM), most hits filed as inhibitors; further: nearly all actives have a fitted effect of over 70% in size
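HP1-beta protein (50 nM final) preincubated 30 min at room temperature with biotinylated H3(1-18)K9me3 peptide (50 nM) in PBS pH 7.4, 0.01% Tween-20, then compound added for 30 min. AlphaScreen streptavidin donor/nickel chelate acceptor beads (10 ug/mL final), 30 min dark, luminescence read.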
Numbers stand for hits; n = inactive; u = inconclusive; x = not tested or not shown; [ ] = another dose, or the depositor's remark. The call rests on the fitted dose curve; in most records, active means well fitted curve in the direction sought with a large enough effect; inconclusive means small, poorly fitted or top-dose-only effect, or another doubt; inactive means no such curve, though single readings can be large; an effect the other way counts as inactive or inconclusive.

SMILES	L3MBTL1 block	JMJD2A Tudor	Sfp PPTase inh	G9a inh	BAZ2B inh	HP1b chromo inh
O=C(c1ccccc1)c1cc2ccccc2oc1=O	x	n	n	n	n	n
Cc1ccc(NC(=O)CSc2cn(CC(=O)N3CCOCC3)c3ccccc23)cc1Cl	x	n	x	n	u	n
COc1ccc(-c2c(O)c3c(OC)c4c(cc3oc2=O)OC(C)(C)CC4)cc1	x	x	n	x	x	x
CCN(CC)CCN(C(=O)c1cc2c(ccc3ccccc32)oc1=O)c1nc2cc3c(cc2s1)OCCO3	x	n	40µM	x	u	n
S=c1[nH]nc(C2CCCCC2)n1/N=C/c1cccc(Br)c1	x	n	n	79µM	n	n
CC1=CC(c2ccccc2)n2ncnc2N1 (stereo not drawn)	x	n	x	x	x	n
COc1ccc(C(=O)N/C(=C\c2cn(C)c3ccccc23)C(=O)N2CCN(C)CC2)cc1	x	n	n	45µM	n	n
CCCCN(CC)C(=O)c1nn(C)c2c1CSc1ccccc1-2	x	u	x	u	u	n
O=C(NC(=S)Nc1ccccn1)c1ccco1	n	u	56.2µM	n	n	n
Cc1ccn2c(=O)c(C(=O)NCCc3ccccc3)c(O)nc2c1	x	n	x	n	n	n
Cc1c(-n2cc(C(=O)O)c(=O)c3cc(F)c(N4CCCC4)c(F)c32)c(=O)n(-c2ccccc2)n1C	n	n	n	56µM	n	n
CCC(COC)NC(=O)CCc1nnc(Cc2c[nH]c3ccccc23)o1 (stereo not drawn)	n	n	n	u	n	n
Cc1ccc(CNC(=O)[C@@H]2C[C@H]2[C@@H](NP(=O)(c2ccccc2)c2ccccc2)c2ccccc2)o1	x	x	50µM	x	x	x
O=C(NC(NC(=S)Nc1ccccc1Cl)C(Cl)(Cl)Cl)c1cccc(Cl)c1 (stereo not drawn)	n	n	n	n	n	n
CC(=O)Nc1ccccc1Sc1ccccc1	n	n	n	n	n	n
Cc1cc(C)nc(SCC(=O)NC2=NN=C(c3ccc(Br)cc3)CS2)n1	n	n	39.8µM	u	n	n
COCc1nnc(NC(=O)c2ccc(S(=O)(=O)N3CCCCCC3)cc2)o1	n	79.4µM	n	n	u	n
NCCCCCCCCCCN	x	x	x	n	x	x
Cc1nc2ccn(Cc3cccs3)c(=O)c2cc1C(=O)NCc1ccccc1	x	n	x	n	n	n
COc1cccc(CNC(=O)c2oc3ccc4c(c3c2C)C(=O)CC(C)(C)O4)c1OC	x	n	x	n	n	n
COc1cc(C)ccc1OCCCCN1CC(C)OC(C)C1 (stereo not drawn)	x	35µM	n	8.9µM	50µM	u
CCc1ccc(C2c3c(-c4cc(C)ccc4O)n[nH]c3C(=O)N2CCO)cc1 (stereo not drawn)	x	n	x	n	n	n
Nc1cc2sc(-c3ccc(C(=O)O)cc3)nc2cc1Cl	n	n	n	n	n	n
COc1ccc(-c2n[nH]c(=S)n2/N=C/c2cccn2C)cc1	n	6.3µM	n	1.1µM	n	u
CCCCOc1ccc(C2=NC(c3cccs3)=Nc3ccc(CC)cc3N2)cc1	x	u	x	u	u	n
SMILES	L3MBTL1 block	JMJD2A Tudor	Sfp PPTase inh	G9a inh	BAZ2B inh	HP1b chromo inh
COc1cc(CN2CCC(N3CCC(C(=O)N4CCCC4)CC3)CC2)cc2c1OCO2	n	n	n	x	n	n
COC(=O)c1ccc(Cl)c(NC(=O)C2CCN(S(=O)(=O)Cc3ccccc3)CC2)c1	x	n	x	n	n	n
COc1ccc(OC)c(CNC(=O)c2ccc3c(c2)c(C)c(C)n3Cc2ccc(Cl)cc2)c1	x	u	x	n	n	n
CN(C)CCN=Cc1c(O)n(Cc2ccccc2)c(=O)c2ccccc12	x	n	n	56.2µM	n	n
O=C(NC1(O)C(=O)c2ccccc2C1=O)c1ccccc1	u	n	u	45µM	n	n
COc1ccc(C(=O)NC(=S)N2CCN(C)CC2)cc1Br	n	n	n	45µM	n	n
COc1ccccc1CNC(=O)CCC(=O)N1CC2CCCN2c2ccccc21 (stereo not drawn)	x	n	x	n	n	n
COC(=O)c1ccc([C@H]2Nc3ccc(S(=O)(=O)Nc4ccc(F)cc4)cc3[C@H]3C=CC[C@H]32)cc1	x	u	x	5.62µM	u	n
CCCc1cc(=O)oc2c(CNc3ccc(OCC)cc3)c(O)ccc12	x	u	n	40µM	u	n
COc1cc(/C=C/C(=O)Nc2cc(S(=O)(=O)N3CCOCC3)ccc2N2CCCC2)cc(OC)c1OC	n	n	28µM	10µM	n	u
Cc1cccc(C)c1NC(=O)CCCSc1nnc(-c2ccco2)o1	n	n	n	n	n	n
COc1ccc(/C=C(\NC(=O)c2ccc(OC)cc2)C(=O)N2CCCCC2)cc1	n	n	n	n	n	n
CC(C)(c1ccccc1)c1ccc(OCC2CO2)cc1 (stereo not drawn)	x	n	n	n	n	n
CCN(CC)CCc1c(C)[nH]c(C(=O)OCc2ccccc2)c1C	x	n	n	79.4µM	u	n
O=C(O)c1cc(=O)c2c(Cl)cc(Cl)cc2[nH]1	x	50.1µM	u	n[12.7 µM]	x	n
COc1ccc(OC)c(CNC(=O)c2ccc3c(c2)c(C)c(C)n3C)c1	x	u	x	u	35µM	n
COC(=O)c1ccc(C2c3c(oc4ccccc4c3=O)C(=O)N2CCCN2CCOCC2)cc1 (stereo not drawn)	n	n	25.1µM	35.5µM	n	n
Cc1ccc2c(c1)c1c(n2CC(O)Cn2c(C)nc3ccccc32)C(=O)CCC1 (stereo not drawn)	n	n	n	n	n	n
O=C1CN(C(=O)COc2ccc(Br)cc2Br)c2ccccc2N1	x	n	n	n	n	n
O=C(NC1CCCC1)c1ccc2c(=O)n(Cc3ccccc3)c(SCc3ccccc3)nc2c1	x	n	x	n	n	n
Cc1ccc(C(=O)n2nc(C)c(S(=O)(=O)N3CCCCCC3)c2C)cc1	x	n	x	n	n	n
CCOc1ccccc1NC(=O)c1cccc2ccccc12	n	n	n	n	n	n
CC(C)NS(=O)(=O)c1ccc(OCC(=O)N2CCN(c3cccc(Cl)c3)CC2)cc1	x	n	x	n	n	n
Cc1ccccc1C(=O)c1cccn1CC(=O)NCC1CCCO1 (stereo not drawn)	n	n	n	44.7µM	n	n
S=c1[nH]cc(Cc2ccccc2)s1	n	3.98µM	u	1.78µM	n	u
SMILES	L3MBTL1 block	JMJD2A Tudor	Sfp PPTase inh	G9a inh	BAZ2B inh	HP1b chromo inh
O=C(c1cc(-c2ccco2)on1)N1CCCc2ccccc21	n	56µM	n	13µM	u	n
O=C(Cl)COCc1ccccc1	x	x	n	x	x	x
Cc1ccc(-n2c(=O)c3c(cnn3C)n(Cc3ccccc3F)c2=O)cc1	x	n	x	n	n	n
COc1ccccc1-c1cc2nc(C)c(CCC(=O)NCc3cccc(Cl)c3)c(C)n2n1	x	n	x	n	n	n
C/C(=N\OCc1nc2ccccc2c(=O)n1/N=C/c1cc([N+](=O)[O-])ccc1O)c1ccccc1	x	n	n	40µM	n	n
O=CNn1cnc2c(oc3nc(-c4ccccc4)cc(-c4ccco4)c32)c1=O	u	u	u	50µM	n	u

Bioassay records: PubChem, National Center for Advancing Translational Sciences (NCATS)
